{
  "source": "PubChem BioAssay AID1321",
  "about": "(The Scripps Research Institute Molecular Screening Center, 2008)",
  "note": "Hit rate of the full screen: of about 220,000 compounds, about 2,600 (1.2%) were called active.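 The calls were made as follows: active = activation above the mean of all tested compounds plus 3 SD, set per screening run (cut at about 8.8% in these data); inactive = the rest.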 This excerpt belongs to a sample that is enriched for actives.",
  "data": [
    {"target": "Wee1-like protein kinase (Homo sapiens) (UniProt P30291)", "assay": "Wee1 degradation inhibitors, primary screen, cell-based, HeLa, Wee1K328M-luciferase, luminescence (AID 1321);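 also: cells exposed to compound for 20 h before luminescence read; 0% = DMSO alone and 100% = MG132 at 30 µM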", "settings": "HeLa Luc-Wee1K328M stability, at 5 µM, stronger effect = higher value", "values": [
      {"compound": "NC(=O)Nc1cccc(C(F)(F)F)c1", "activation": "0.59% (inactive)"},
      {"compound": "CN(C)CC1CCCCC1=O", "note": "(stereo not given)", "activation": "-1.81% (inactive)"},
      {"compound": "O=C(N/N=C/c1c(O)n(Cc2ccccc2)c(=O)[nH]c1=O)c1ccccc1", "activation": "16.4% (active)"},
      {"compound": "CCCCC(=O)N/N=C/c1c(O)n(-c2ccccc2)c(=O)[nH]c1=O", "activation": "-2.55% (inactive)"},
      {"compound": "O=c1[nH]c(=O)n(Cc2ccccc2)c(O)c1/C=N/Nc1c(F)c(F)c(F)c(F)c1F", "activation": "-0.63% (inactive)"}
    ]}
  ]
}
